The test system of test [1] is Plasmodium falciparum Sir2 (PF13_0152, Sir2A). The experiment in a line: Plasmodium falciparum Sir2A binding compounds – biochemical, small-molecule microarray, 635 nm fluorescence, primary screen (AID 1098).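 Note: score merges spot fluorescence intensity with its signal-to-noise ratio.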 The following applies: fluorescence 635 nm, higher = more signal.
Test [2] can be described thus: probe aDKK1 binding to arrayed compounds – biochemical, biotinylated probe, 635/667 nm fluorescence, primary screen (AID 1099).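 Note: score merges 667nm spot fluorescence with signal to noise across triplicate slides.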 Conditions: small-molecule microarray, higher = more signal.
Test [3] in a line: probe aCHRDL2 binding to arrayed compounds – biochemical, biotinylated probe, 635/667 nm fluorescence, primary screen (AID 1100). The following applies: small-molecule microarray, higher = more signal.
Test [4] can be described thus: change in splice reporter luminescence, either direction, cell-based, HEK293, spliceosome inhibition project, primary screen (AID 1101).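 Note: HEK293 cells carrying a splicing-competent luciferase reporter gene; test concentration not given here.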 The following applies: HEK293 splicing luciferase reporter, 24 h, higher = more signal, called active from +8 up or from −8 down. (In a reporter assay the amount or activity of a reporter protein is the signal.)
The target of test [5] is Fibroblast growth factor 10 (Homo sapiens) (UniProt O15520). Description: compounds binding fibroblast growth factor 10 – biochemical, small-molecule microarray, 635 nm fluorescence, primary screen (AID 1102). Conditions: FGF10 binding, fluorescence 635 nm, higher = more signal.
Chain of Fibroblast growth factor 10 (Homo sapiens) (O15520 whole entry, looked up): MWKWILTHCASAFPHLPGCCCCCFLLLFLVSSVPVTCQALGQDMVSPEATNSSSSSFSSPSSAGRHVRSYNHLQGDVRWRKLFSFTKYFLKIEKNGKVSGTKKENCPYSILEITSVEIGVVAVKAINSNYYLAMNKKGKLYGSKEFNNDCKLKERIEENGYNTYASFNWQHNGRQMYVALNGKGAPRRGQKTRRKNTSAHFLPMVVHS
For test [6], the system named is glycogen synthase kinase-3 (GSK3A per assay name; protocol says GSK3B). Description: compounds binding glycogen synthase kinase-3 – biochemical, small-molecule microarray, 635 nm fluorescence, GSK3A, primary screen (AID 1103). Note: the record names both GSK3A and GSK3B. The following applies: fluorescence 635 nm, higher = more signal.
Test [7] addresses Epidermal growth factor receptor (Homo sapiens) (UniProt P00533). The experiment in a line: compounds binding epidermal growth factor receptor – biochemical, small-molecule microarray, 635 nm fluorescence, primary screen (AID 1104).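 Note: score merges 667 nm emission intensity with spot signal to noise over triplicate slides.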 Conditions: EGFR binding, higher = more signal.
For test [8], the target named is Follistatin-related protein 3 (Homo sapiens) (UniProt O95633). The experiment in a line: compounds binding follistatin-related protein 3 – biochemical, small-molecule microarray, 635 nm fluorescence, primary screen (AID 1105).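 Note: score merges emission near 667 nm and signal to noise per printed spot across three slides.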 Conditions: FSTL3 binding, higher = more signal.
Chain of Follistatin-related protein 3 (Homo sapiens) (O95633 whole entry, looked up): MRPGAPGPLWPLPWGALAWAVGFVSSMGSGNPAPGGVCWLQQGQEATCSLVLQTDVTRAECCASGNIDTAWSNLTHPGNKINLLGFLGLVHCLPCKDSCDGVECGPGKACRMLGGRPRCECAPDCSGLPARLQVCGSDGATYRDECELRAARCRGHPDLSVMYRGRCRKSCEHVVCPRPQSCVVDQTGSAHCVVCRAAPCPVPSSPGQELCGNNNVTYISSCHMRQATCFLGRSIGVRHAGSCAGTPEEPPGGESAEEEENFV
In test [9] the target is Dickkopf-related protein 1 (Homo sapiens) (UniProt O94907). Description: small molecules binding DKK1 protein – biochemical, small-molecule microarray, 635 nm fluorescence scan, primary screen (AID 1106).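 Note: score merges emission near 667 nm with signal to noise over three replicate slides.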 Conditions: higher = more signal.
Chain of Dickkopf-related protein 1 (Homo sapiens) (O94907 whole entry, looked up): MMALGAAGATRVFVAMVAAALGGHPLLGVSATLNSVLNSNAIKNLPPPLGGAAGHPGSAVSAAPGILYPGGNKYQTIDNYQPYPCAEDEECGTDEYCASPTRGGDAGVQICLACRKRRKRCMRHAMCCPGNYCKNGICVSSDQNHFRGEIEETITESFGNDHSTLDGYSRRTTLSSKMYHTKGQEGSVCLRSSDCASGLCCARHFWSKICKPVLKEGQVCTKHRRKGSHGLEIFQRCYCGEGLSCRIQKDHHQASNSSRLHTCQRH
Test [10] concerns Inhibin beta A chain (activin A). Description: small molecules binding activin A – biochemical, small-molecule microarray, 635 nm fluorescence scan, primary screen (AID 1107).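 Note: mouse activin A protein probed at 4.33 µg/mL on printed slides; score merges bound-protein fluorescence near 667 nm with spot signal-to-noise.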 The following applies: INHBA, higher = more signal.
Test [11] relates to Human papillomavirus type 1a protein E7 (residues 44-93). The experiment in a line: small molecules binding HPV E7 44-93 – biochemical, small-molecule microarray, residues 44-93, 635 nm fluorescence, primary screen (AID 1108).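 Note: E7 fragment applied at 1 µg/mL in TBST for 1 h at 4 C; score combines spot fluorescence with its signal to noise ratio.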 Conditions: fluorescence 635 nm, higher = more signal.
The nature of test [12]: hepatitis C replication reporter changes, two-sided – Huh7 cells, luciferase reporter, HCV replication inhibitor project, primary screen (AID 1109).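 Note: huh7 hepatoma cells harbouring a luciferase neomycin HCV replicon reporter; luciferase luminescence as measure of HCV replicon replication; test concentration not given here.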 The following applies: Huh7 HCV replicon luciferase reporter, 48 h; higher = more signal.
For test [13], the target named is Left-right determination factor 2 (Homo sapiens) (UniProt O00292). The experiment in a line: small molecules binding LEFTY2 protein – biochemical, small-molecule microarray, 635 nm fluorescence scan, primary screen (AID 1110). Conditions: higher = more signal.
Chain of Left-right determination factor 2 (Homo sapiens) (O00292 whole entry, looked up): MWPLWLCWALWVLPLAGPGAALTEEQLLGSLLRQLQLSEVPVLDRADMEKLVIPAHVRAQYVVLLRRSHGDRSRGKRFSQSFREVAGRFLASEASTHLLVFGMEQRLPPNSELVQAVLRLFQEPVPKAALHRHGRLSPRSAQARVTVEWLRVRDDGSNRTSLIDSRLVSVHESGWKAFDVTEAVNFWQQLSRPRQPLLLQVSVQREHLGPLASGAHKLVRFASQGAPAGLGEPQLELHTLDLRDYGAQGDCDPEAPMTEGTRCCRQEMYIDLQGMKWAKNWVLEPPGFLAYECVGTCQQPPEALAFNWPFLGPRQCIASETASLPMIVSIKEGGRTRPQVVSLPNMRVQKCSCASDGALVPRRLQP
For test [14], the target named is Calmodulin-1 (Homo sapiens) (UniProt P0DP23). Description: small molecules binding calmodulin-1 with EGTA – biochemical, small-molecule microarray, Cy5-labelled CALM1, profiling panel (AID 1111).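 Note: labelled calmodulin applied in Tris saline Tween buffer holding calcium plus EGTA and DTT.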 The following applies: Cy5-CALM1 binding fluorescence, higher = more signal.
Test [15] shares this target. Description: small molecules binding Ca-loaded calmodulin-1 – biochemical, small-molecule microarray, Cy5-labelled CALM1, plus calcium, artefact control for SMM control-protein annotation, profiling panel (AID 1112).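 Note: score merges spot fluorescence with signal to noise from triplicate slides.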 The following applies: Cy5-CALM1 binding fluorescence, higher = more signal.
Test [16] is described as follows: probe aWnt5a binding to arrayed compounds – biochemical, biotinylated probe, 635/667 nm fluorescence, primary screen (AID 1113).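 Note: score merges 667 nm fluorescence intensity with signal-to-noise per printed feature.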 Conditions: small-molecule microarray, higher = more signal.
Test [17] is described as follows: probe aShh binding to arrayed compounds – biochemical, biotinylated probe, 635/667 nm fluorescence, primary screen (AID 1114).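 Note: probe is biotin-labelled aShh protein from a stem cell growth factor screen; measures binding of labelled protein to compounds printed on the slide; score merges feature fluorescence at 667 nm with signal-to-noise.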 Conditions: small-molecule microarray, higher = more signal.
A short description of test [18]: probe aNog binding to arrayed compounds – biochemical, biotinylated probe, 635/667 nm fluorescence, primary screen (AID 1115).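 Note: probe is biotinylated aNog protein used at 0.15 µg/mL for 1 h at 4 C; z-score combines 667 nm fluorescence of each spot with its signal to noise.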 The following applies: small-molecule microarray, higher = more signal.
Test [19] deals with Torsin-1A-interacting protein 1 (Homo sapiens) (UniProt Q5JTV8). Description: compound microarray binding of lysate hLAP1 – cell lysate, small-molecule microarray, COS7 lysate, 635/667 nm fluorescence, primary screen (AID 1116). The following applies: 635 nm fluorescence, higher = more signal.
Chain of Torsin-1A-interacting protein 1 (Homo sapiens) (Q5JTV8 whole entry, looked up): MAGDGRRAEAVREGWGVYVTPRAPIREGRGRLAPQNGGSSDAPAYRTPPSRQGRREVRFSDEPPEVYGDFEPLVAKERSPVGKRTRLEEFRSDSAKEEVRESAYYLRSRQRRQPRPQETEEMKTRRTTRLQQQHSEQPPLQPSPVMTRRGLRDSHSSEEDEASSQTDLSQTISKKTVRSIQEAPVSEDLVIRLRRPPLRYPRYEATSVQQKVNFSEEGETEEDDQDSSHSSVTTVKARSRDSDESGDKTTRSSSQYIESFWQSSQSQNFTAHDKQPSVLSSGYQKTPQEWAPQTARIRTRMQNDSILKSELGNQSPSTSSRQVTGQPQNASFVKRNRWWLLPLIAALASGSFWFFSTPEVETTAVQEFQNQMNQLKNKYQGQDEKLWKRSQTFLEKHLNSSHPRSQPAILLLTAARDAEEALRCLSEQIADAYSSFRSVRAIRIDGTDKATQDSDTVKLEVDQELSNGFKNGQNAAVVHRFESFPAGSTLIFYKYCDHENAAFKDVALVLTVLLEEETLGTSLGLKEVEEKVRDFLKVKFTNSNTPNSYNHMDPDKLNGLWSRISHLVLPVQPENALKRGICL
Test [20] addresses Alpha-bungarotoxin (Bungarus multicinctus) (UniProt P60615). The experiment in a line: compounds binding labelled alpha-BTX control protein – biochemical, small-molecule microarray, Alexa647 label, 635/667 nm fluorescence, artefact control for SMM control protein annotation, profiling panel (AID 1117). The following applies: alpha-BTX-A647 binding fluorescence, higher = more signal.

Results on six compounds are retold here after PubChem BioAssay.

Calls of active or inactive are those of the source.

Chain of Epidermal growth factor receptor (Homo sapiens) (P00533 whole entry, looked up): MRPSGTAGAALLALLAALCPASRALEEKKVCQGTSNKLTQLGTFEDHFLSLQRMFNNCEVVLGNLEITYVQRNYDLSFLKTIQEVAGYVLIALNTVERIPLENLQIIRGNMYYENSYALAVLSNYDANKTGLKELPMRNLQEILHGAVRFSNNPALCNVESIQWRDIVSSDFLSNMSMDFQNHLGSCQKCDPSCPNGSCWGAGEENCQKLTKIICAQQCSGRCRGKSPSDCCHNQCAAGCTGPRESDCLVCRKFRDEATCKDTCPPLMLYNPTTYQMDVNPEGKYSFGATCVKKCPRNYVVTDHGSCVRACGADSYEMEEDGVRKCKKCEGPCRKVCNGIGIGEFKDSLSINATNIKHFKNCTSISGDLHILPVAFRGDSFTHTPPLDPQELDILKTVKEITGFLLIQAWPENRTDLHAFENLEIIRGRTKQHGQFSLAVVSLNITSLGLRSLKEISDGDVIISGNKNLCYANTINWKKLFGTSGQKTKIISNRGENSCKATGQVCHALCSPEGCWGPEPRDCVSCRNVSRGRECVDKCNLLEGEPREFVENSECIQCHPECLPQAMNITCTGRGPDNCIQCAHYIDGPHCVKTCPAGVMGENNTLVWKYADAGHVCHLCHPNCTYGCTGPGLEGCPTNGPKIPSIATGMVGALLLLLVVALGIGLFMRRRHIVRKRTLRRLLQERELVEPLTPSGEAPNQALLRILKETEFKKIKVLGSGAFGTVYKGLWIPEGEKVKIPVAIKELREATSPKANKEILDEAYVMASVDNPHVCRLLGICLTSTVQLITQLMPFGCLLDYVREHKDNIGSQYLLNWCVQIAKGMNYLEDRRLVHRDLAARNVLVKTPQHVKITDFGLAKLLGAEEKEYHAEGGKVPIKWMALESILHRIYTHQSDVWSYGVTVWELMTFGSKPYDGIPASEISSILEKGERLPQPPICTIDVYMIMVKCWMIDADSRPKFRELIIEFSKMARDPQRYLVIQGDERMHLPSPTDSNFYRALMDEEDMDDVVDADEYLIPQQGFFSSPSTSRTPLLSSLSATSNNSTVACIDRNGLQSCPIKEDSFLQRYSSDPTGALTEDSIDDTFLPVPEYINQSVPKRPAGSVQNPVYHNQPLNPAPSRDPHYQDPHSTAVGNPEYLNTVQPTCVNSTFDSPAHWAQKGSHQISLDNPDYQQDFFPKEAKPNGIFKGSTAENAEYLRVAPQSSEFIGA
Chain of Alpha-bungarotoxin (Bungarus multicinctus) (P60615 whole entry, looked up): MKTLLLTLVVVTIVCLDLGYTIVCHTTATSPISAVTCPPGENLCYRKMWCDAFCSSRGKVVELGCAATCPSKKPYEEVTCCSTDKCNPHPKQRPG

Turning to `CCOC(=O)C[C@H]1[C@H](OC(=O)c2cc3ccccc3oc2=O)[C@@H](NC(=O)C2CCCCC2)c2cc(OCCCO)ccc2N1C(=O)c1ccc2ccccc2n1`, the composite z-score in [1] was 0.631; in test [2], -0.245; in [3], -0.273; in test [5], 0.68; in test [6], 0.413; in test [7] it was 0.258. The composite z-score in [8] is 1.08; in test [9] it was 0.493; in test [10], 0.304; in test [11] it was 1.03; in test [13], 0.4; in test [14] it was 0.242. In addition, the composite z-score in [15] was -0.137; in test [16] it was -0.0721; in test [17] it was 0.225; in test [18] it was -0.188; in [19] it was 0.767; in test [20] it was 0.131. In addition, the z-score in test [4] is -0.34 (inactive); in test [12] it was -0.26.

Turning to `O=C1O[C@H](c2ccccc2)[C@H](c2ccccc2)N2[C@H]1[C@@H](C(=O)NC[C@H](O)c1ccccc1)[C@]1(C(=O)Nc3ccc(C#CC4=CCCCC4)cc31)[C@H]2c1ccc(OCCO)cc1`, the composite z-score came out at 1.06 in test [1]; 0.607 in test [2]; 0.469 in test [3]; 0.313 in test [5]; 1.27 in test [6]; 0.386 in test [7]. Also, the composite z-score in test [8] was 0.968; in test [9], 0.703; in test [10], 1.05; in [11] it was 0.567; in [13], 0.377; in test [14] it was 0.977. The composite z-score in test [15] was 0.385; in test [16], -0.0519; in test [17], 0.0711; in test [18] it was 0.0884; in test [19], 0.6; in test [20], 1.38. The z-score in test [4] is -1.33 (inactive); in [12], -1.91.

Consider `NC(=O)NCC#Cc1ccc2c(c1)[C@]1(C(=O)N2)[C@H](C(=O)N2CCCCCCC2)[C@H]2C(=O)O[C@H](c3ccccc3)[C@H](c3ccccc3)N2[C@@H]1c1ccccc1OCCO`, for which the composite z-score in test [1] came to 1.82; in [2], 2.98; in [3] it was 1.66; in test [5], 1.39; in [6] it was 1.38; in [7], 1.7. Further, the composite z-score in [8] was 1.71; in [9], 2.26; in [10] it was 1.86; in test [11] it was 1.37; in test [13] it was 1.46; in test [14], 2.99. The composite z-score is 1.69 in test [15]; 1.31 in test [16]; 2.38 in [17]; 2.29 in test [18]; 5.01 in test [19]; 2.63 in test [20]. For the same compound, the figures for the z-score in test [4] and in [12] were 0.0838 (inactive) and -1.54, respectively.

For the compound `C=CCC(OC(C)=O)[C@@H]1[C@@H](N(Cc2ccc(-c3cccc(C(F)(F)F)c3)o2)C(=O)Cc2ccc(F)cc2)c2cc(OCCCO)ccc2N1C(=O)c1ccc(-c2ccccc2)cc1` (stereo not given in full), the composite z-score in test [1] is 0.18; in test [2], -0.0567; in [3], 0.494; in test [5] it was -0.204; in [6] it was -0.847; in [7] it was -0.736. The composite z-score in test [8] was -0.198; in [9], -0.0679; in test [10], 1.32; in test [11], -0.741; in test [13], -0.689; in [14] it was -0.679. The composite z-score is 0.671 in test [15]; -0.154 in [16]; 0.0899 in test [17]; 0.172 in test [18]; 0.14 in [19]; -0.227 in test [20]. Also, the z-score in test [4] is -0.291 (inactive); in [12], -0.583.

For the compound `O=C1O[C@H](c2ccccc2)[C@H](c2ccccc2)N2[C@H]1[C@@H](C(=O)Nc1nc3ccccc3s1)[C@]1(C(=O)Nc3ccc(C#CC4(O)CCCCCC4)cc31)[C@H]2c1ccc(O)cc1`, the composite z-score in [1] is 1.53; in test [2], 0.0991; in test [3] it was -0.0778; in [5] it was 1.13; in test [6], 1.27; in test [7], 0.556. Besides, the composite z-score in test [8] was 0.976; in test [9], 0.413; in test [10], 0.357; in [11], 1.38; in [13], 0.596; in [14], 1.94. For the same compound, the composite z-score in test [15] is 0.597; in [16] it was -0.0125; in test [17], -0.203; in test [18], -0.387; in [19] it was 1.58; in test [20], 2.17. For the same compound, the results for the z-score in test [4] and in [12] were -0.493 (inactive) and -0.733, respectively.

For `CCOC(=O)C1=CC[C@@H](c2ccccc2)N(S(=O)(=O)c2ccc(C)cc2)[C@H]1C`, the composite z-score was found to be 1.09 in test [1]; 0.821 in [2]; 0.567 in test [3]; 1.4 in test [5]; 0.312 in test [6]; 1.02 in [7]. The composite z-score in [8] stood at 1.38; in test [9], 0.635; in test [10], 0.258; in test [11], 1.47; in test [13], 0.902; in test [14] it was 0.764. Besides, the composite z-score was 0.665 in test [15]; 0.101 in [16]; -0.214 in test [17]; 0.787 in test [18]; 0.682 in test [19]; 1.74 in test [20]. The values for the z-score in test [4] and in test [12] were -0.993 (inactive) and -2.88, respectively.
